From publication PMC4336329 (PLoS ONE, 2015)
Among all 310,000 compounds or so, about 2,200 (0.71%) showed an effect of 50% or more. The effect is printed as a negative number. Many of the other results were omitted from the sample, so strong results are more common in it than they were.

target: human ether-à-go-go-related gene (hERG) potassium channel (human, UniProt Q12809); test: primary screen, population patch clamp on CHO cells stably expressing hERG; higher = less effect of the substance
Sequence (Q12809 whole entry, looked up): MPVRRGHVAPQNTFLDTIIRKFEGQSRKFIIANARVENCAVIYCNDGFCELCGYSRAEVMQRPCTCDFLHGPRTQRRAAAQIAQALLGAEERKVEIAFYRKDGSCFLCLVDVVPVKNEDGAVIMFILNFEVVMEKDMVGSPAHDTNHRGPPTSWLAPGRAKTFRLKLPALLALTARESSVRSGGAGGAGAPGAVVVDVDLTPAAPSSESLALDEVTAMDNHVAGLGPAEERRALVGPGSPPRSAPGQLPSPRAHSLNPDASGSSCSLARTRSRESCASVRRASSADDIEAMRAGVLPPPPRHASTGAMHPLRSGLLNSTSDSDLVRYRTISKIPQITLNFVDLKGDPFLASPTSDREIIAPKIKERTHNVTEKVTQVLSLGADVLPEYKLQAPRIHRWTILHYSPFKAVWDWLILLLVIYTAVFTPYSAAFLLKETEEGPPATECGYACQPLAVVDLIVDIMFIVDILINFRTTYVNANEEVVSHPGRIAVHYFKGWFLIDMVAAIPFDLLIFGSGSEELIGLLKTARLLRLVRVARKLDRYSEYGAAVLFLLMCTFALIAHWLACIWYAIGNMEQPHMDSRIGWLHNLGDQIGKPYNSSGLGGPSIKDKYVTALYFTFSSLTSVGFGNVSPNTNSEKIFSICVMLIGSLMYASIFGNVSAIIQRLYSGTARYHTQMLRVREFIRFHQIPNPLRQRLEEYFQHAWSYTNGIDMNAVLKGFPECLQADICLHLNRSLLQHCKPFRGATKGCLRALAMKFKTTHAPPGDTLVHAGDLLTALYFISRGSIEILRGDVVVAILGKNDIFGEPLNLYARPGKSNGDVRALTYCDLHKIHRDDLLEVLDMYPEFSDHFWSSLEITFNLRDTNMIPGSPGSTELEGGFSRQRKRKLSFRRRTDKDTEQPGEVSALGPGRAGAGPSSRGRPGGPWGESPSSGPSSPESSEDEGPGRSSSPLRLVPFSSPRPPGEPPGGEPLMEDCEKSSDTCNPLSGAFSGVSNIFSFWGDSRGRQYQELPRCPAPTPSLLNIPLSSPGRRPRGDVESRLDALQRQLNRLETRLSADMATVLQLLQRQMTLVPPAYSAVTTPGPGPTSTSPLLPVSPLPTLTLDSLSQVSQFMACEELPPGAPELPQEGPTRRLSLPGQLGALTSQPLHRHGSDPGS

Row | SMILES | hERG current change (%, negative = inhibition) at 1uM [%]
1 | CCOCCCNC(=O)c1cn(C)c(=O)c2cc(OC)c(OC)cc12 | 9.51
2 | COc1ccc(CN2CCN(c3ccccn3)CC2)c(OC)c1C.O=C(O)C(=O)O | 5.42
3 | O=Cc1cn(CC(=O)Nc2ccccc2)c2ccccc12 | 6.4
4 | COc1cc(C(CCN2CCCCC2)c2c(OC)cc(OC)c3c(-c4ccccc4)cc(=O)oc23)cc(OC)c1OC (stereo not drawn) | -12
5 | COc1ccc(C(=O)NC2CCC(O)CC2)cc1S(=O)(=O)NCc1ccc(Cl)cc1 (stereo not drawn) | -0.258
6 | Cc1c(CN(C)C(=O)c2nn(C)cc2[N+](=O)[O-])cnn1C | 10.8
7 | COc1ccc(NS(=O)(=O)c2ccc(O)c(C(=O)OCC(=O)N3CC(C)OC(C)C3)c2)cc1 (stereo not drawn) | 12.3
8 | COc1ccc(C(=O)N2CCN(C(C)=O)CC2)cc1S(=O)(=O)N1CCOCC1 | 14.4
9 | CCOC(=O)C(CC)Sc1ccc2nnc(CCNS(=O)(=O)c3ccccc3)n2n1 (stereo not drawn) | 3.33
10 | Cc1ccc(Cl)cc1N1CCN(C(=O)CNC(=O)c2ccc(Br)o2)CC1 | 4.64
11 | COc1ccc(C2c3ccc4ccccc4c3Oc3ncn(CCO)c(=N)c32)cc1OC (stereo not drawn) | -13.9
12 | O=C(Nc1ccon1)C1CCN(S(=O)(=O)c2cccs2)CC1 | -4.01
13 | CCN(CC(=O)NCc1ccc(Cl)cc1)C(=O)Cc1ccc(OC)cc1 | -66.9
14 | O=C(N/C(=C\c1cccs1)C(=O)N1CCOCC1)c1cccs1 | 6.69
15 | CCCNC(=O)C1CC(=O)N(c2ccc(OCC(=O)Nc3cccc(C)c3C)cc2)C1 (stereo not drawn) | 11
16 | COc1ccc(-c2n[nH]c(C)c2-c2ccc(Cl)cc2)c(O)c1 | 10.2
17 | N=c1c(C(=O)NCc2ccco2)cc2c(=O)n3ccccc3nc2n1C1CCCC1 | -82.2
18 | CCOc1ccccc1NC(=O)C(=O)NCCC1=CCCCC1 | 9.84
19 | CN(C)C(=O)CCC(=O)N(C)CC1CCCN(CCc2ccc(F)cc2)C1 (stereo not drawn) | -0.257
20 | CN1CCN(CCNC(=O)Nc2ccc([N+](=O)[O-])cc2)CC1 | 10.7
21 | CCn1cc(CCCC(=O)NCc2ccc(OC)cc2)c2ccccc21 | 15.1
22 | O=C(Nc1ccnn1C1CCN(Cc2ccc(C#CCCO)cc2)CC1)c1cccc(F)c1 | -37.5
23 | OCCC1CN(Cc2cccn2-c2cccnc2)CCN1Cc1ccccc1 (stereo not drawn) | -7.57
24 | COCCNC(=S)NC1CC2CCCC(C1)N2Cc1cccs1 (stereo not drawn) | -1.25
25 | Cc1cccn2c(=O)c3cc(C(=O)NCc4ccco4)c(=N)n(C(C)C)c3nc12 | -84.9
26 | Cc1ccc(-n2cc(CN3CCC(CO)(Cc4cccc(C(F)(F)F)c4)CC3)cn2)cc1 | -64.3
27 | Cc1ccc2c(c1)N(C(=O)CCC(=O)NCCCN1CCN(C)CC1)CCO2 | 7.21

Row | SMILES | hERG current change (%, negative = inhibition) at 1uM [%]
28 | COc1ccc(/C=C/CN2CCC(Oc3ccc(C(=O)N4CCCCC4)cc3)CC2)cc1 | -15.6
29 | CC1(C)Cc2cccc(OCC(=O)N3CCN(c4ccc(F)cc4)CC3)c2O1 | -16.2
30 | CCn1nc(C)c(/C=N/NC(=O)CSc2ccccn2)c1C | 10.3
31 | CCC(C)N(CCNC(=O)CC1Oc2ccccc2NC1=O)C1CCCCC1 (stereo not drawn) | -35.6
32 | COc1ccccc1NC(=O)c1ccc(S(=O)(=O)NCc2ccco2)cc1 | 13.8
33 | Cn1c(=O)[nH]c(=O)c2c1nc(SCCN1CCCCC1)n2Cc1ccccc1 | -81.6
34 | CCc1ccc(CN2CCC(n3nccc3NC(=O)c3ccccc3Cl)CC2)cc1 | -92.3
35 | Cc1ccc(NC(=S)NC(=O)c2ccc(Br)o2)c(C)c1 | 13.3
36 | O=c1[nH]c(CN2CCN(C/C=C/c3ccccc3)CC2)nc2cc(Cl)ccc12 | -108
37 | CCCn1c(=NC(C)=O)c(C(=O)OCC)cc2c(=O)n3ccccc3nc21 | 8.09
38 | Cc1cccn2c(=O)c3cc(C(=O)NC4CCCC4)c(=N)n(CCc4ccccc4)c3nc12 | -33.8
39 | Cc1cc(C(=O)NN=C(Cc2ccccc2)Cc2ccccc2)c(C)o1 | 4.29
40 | Cn1c(CNC(=O)Nc2ccccc2Cl)nnc1SCc1ccccc1 | 2.3
41 | CCCN1CCC(=O)N([C@H](CO)c2ccccc2)CC1 | 9.74
42 | O=C1CC2(CCN(C(=O)c3ccc([N+](=O)[O-])cc3)CC2)Oc2ccccc21 | -87.5
43 | Cc1ccc([N+](=O)[O-])c(OCCCN2CCCCCC2)c1.O=C(O)C(=O)O | -14.5
44 | COc1nnc(-c2ccc(C)cc2)c2ccccc12 | 13.6
45 | N=c1c(C(=O)NCCN2CCOCC2)cc2c(=O)n3ccccc3nc2n1Cc1ccc(F)cc1 | -19.2
46 | O=C(c1cccc(C(F)(F)F)c1)N1CCN(CCc2ccccc2)CC1 | 1.81
47 | O=C(c1ccco1)N1CCN(C(=O)C2CC(=O)N(c3ccc(Cl)cc3)C2)CC1 (stereo not drawn) | -80.2
48 | COc1cccc(C(=O)NC2CCCN(C3Cc4ccccc4C3)C2)c1OC (stereo not drawn) | 0.941
49 | COc1ccc(NC(=O)c2ccc(S(=O)(=O)N3CCCC3)cc2)cc1OC | -102
50 | O=C(c1ccc(F)cc1)N1CCN(Cc2ccccc2)CC1 | 10.5
51 | CCN1/C(=C/c2ccc3cc(C)ccc3[n+]2CC)Sc2ccc3sccc3c21.[I-] | 10.9
52 | Cc1ccc(S(=O)(=O)N2CCCCC2)cc1NC(=O)CN1CC=C(c2ccccc2)CC1 | -0.529
53 | NC(=O)c1ccccc1NC(=O)c1cc(S(=O)(=O)N2CCCCC2)ccc1N1CCOCC1 | -60.5
54 | COc1ccc(N2CCN(C(=O)c3ccc(N4CCCCS4(=O)=O)cc3)CC2)cc1 | 10.7
